From PubChem BioAssay
The source made the active and inactive calls.

Key:
[1] = compound effects on lung adenocarcinoma cell viability – A549, calcein-AM fluorescence, 48 h, basal, profiling panel (AID 1162); settings: higher = more signal
[2] = compound effects on differentiated 3T3-L1 adipocyte viability – cell-based, 3T3-L1 adipocytes, calcein-AM fluorescence, 48 h, basal, profiling panel (AID 1163); settings: 3T3-L1 adipocytes viability, higher = more signal
[3] = compound effects on hepatocellular carcinoma cell viability – HepG2, calcein-AM fluorescence, 48 h, basal, profiling panel (AID 1164); settings: higher = more signal
[4] = compound effects on multiple myeloma cell viability – MM1S, calcein-AM fluorescence, 48 h, basal, profiling panel (AID 1165); settings: higher = more signal;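 note: viability of MM1S multiple myeloma cells under basal unstimulated conditions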
[5] = calcein-AM signal in unstimulated myeloma cells – cell-based, calcein-AM fluorescence, 48 h, PK04 Diversity Set, profiling panel (AID 1166); settings: RPMI8226 myeloma viability, higher = more signal;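 note: cells grown under basal conditions without added stimulus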
[6] = JC-1 mitochondrial signal, unstimulated HepG2 cells – cell-based, JC-1 fluorescence, 24 h, 100 nL compound, profiling panel (AID 1167); settings: HepG2 mitochondrial potential, higher = more signal
[7] = JC-1 mitochondrial signal, unstimulated adipocytes – cell-based, JC-1 fluorescence, 3T3-L1 adipocytes, 24 h, 100 nL compound, profiling panel (AID 1168); settings: JC-1 mitochondrial fluorescence, higher = more signal, called active from +8 up or from −8 down
[8] = JC-1 mitochondrial signal, unstimulated myeloma cells – cell-based, JC-1 fluorescence, RPMI8226, 24 h, 100 nL compound, profiling panel (AID 1169); settings: JC-1 mitochondrial potential fluorescence, higher = more signal
[9] = JC-1 mitochondrial signal, unstimulated MM1S myeloma – cell-based, JC-1 fluorescence, 24 h, 100 nL compound, profiling panel (AID 1170); settings: MM1S mitochondrial potential, higher = more signal
[10] = resazurin metabolic signal in A549 cells – cell-based, resazurin fluorescence, 24 h, PK04 Diversity Set, profiling panel (AID 1171); settings: A549 viability, higher = more signal, called active from +8 up or from −8 down
Note: test concentration not given here.

Structure (SMILES) | z-score [1] | z-score [2] | z-score [3] | z-score [4] | z-score [5] | z-score [6] | z-score [7] | z-score [8] | z-score [9] | z-score [10]
[N-]=[N+]=NCc1ccccc1C[C@]1(C(=O)O)N=C(c2ccc(OCCCO)cc2)O[C@H]1c1ccccc1CN=[N+]=[N-] | -0.437 | 0.368 | -0.302 | -0.966 | -1.53 | -2.38 | -1.4 (inactive) | -0.789 | 0.432 | 1.17 (inactive)
CO[C@H]1O[C@H](CO)[C@@H](OC(=O)Nc2ccc(Oc3ccccc3)cc2)[C@H](OC(=O)Nc2ccccc2)[C@H]1OC(=O)Nc1ccccc1 | -1.63 | 0.547 | -3.37 | -2.24 | -3.61 | -0.684 | 1.2 (inactive) | -1.31 | -0.427 | -3.41 (inactive)
COC(=O)[C@@]1(Cc2ccc(OC)cc2)[C@H]2c3cc(C(=O)N4CCCC4)n(CCc4c[nH]c5cc(F)ccc45)c3C[C@H]2CN1C(=O)c1ccccc1 | 0.866 | -0.124 | 0.172 | -1.08 | -0.758 | -0.37 | 0.492 (inactive) | -0.304 | -0.662 | 0.313 (inactive)
C=CC[C@@]1(C(=O)NCC(O)CO)N=C(c2ccc(OCCCO)cc2)O[C@@H]1c1ccccc1N=[N+]=[N-] (stereo not given in full) | -0.112 | 1.37 | -0.805 | -0.494 | -1.14 | 0.582 | -0.343 (inactive) | -0.164 | -1.17 | 0.695 (inactive)
COCCCNC(=O)[C@@]1(CCC(=O)OC(C)(C)C)N=C(c2ccc(OCCCO)cc2)O[C@H]1c1ccccc1CN=[N+]=[N-] | 0.463 | 0.892 | -0.244 | 0.153 | -0.853 | 0.88 | -0.736 (inactive) | 0.665 | 0.5 | 0.155 (inactive)
Cc1ccc(S[C@]2(C(=O)NC3CC3)CC(=O)N(C3CCCCC3)[C@@H]2c2ccc(CO)cc2I)cc1 | 1.07 | -0.07 | 1.12 | -2.5 | -1.7 | 1.62 | 0.124 (inactive) | -0.558 | -1.2 | -0.0731 (inactive)
CCCCCN1CC=CC23O[C@@H]4/C=C\CCCOC(=O)C4[C@H]2C(=O)N(CCCCCCO)[C@@H]3C1=O (stereo not given in full) | 1.26 | 2.1 | 1.54 | 1.37 | 1.97 | 0.482 | -0.462 (inactive) | 0.521 | -1.09 | 0.4 (inactive)
CO[C@H]1O[C@H](CO)[C@@H](OC(=O)Nc2ccc3c(c2)OCO3)[C@H](OC(=O)Nc2ccccc2)[C@H]1OC(=O)Nc1ccccc1 | -2.08 | 1.11 | -2.7 | -1.67 | -2.56 | -0.812 | 1.42 (inactive) | -0.442 | -1.37 | -3.25 (inactive)
Cc1ccc(S[C@]2(C(=O)NCCN3CCOCC3)CC(=O)N(Cc3cc(C(F)(F)F)cc(C(F)(F)F)c3)[C@@H]2c2ccc(CO)cc2I)cc1 | 0.356 | 0.712 | -0.554 | -2.1 | -1.92 | -0.168 | -0.227 (inactive) | -0.2 | -1.57 | 0.36 (inactive)
COc1ccc(C(O)C2C=CC3C(=O)N(C)C(=O)C3N2Nc2ccccc2)cc1OCc1ccccc1 (stereo not given) | -0.433 | -0.621 | -0.269 | -0.23 | -0.427 | -1.7 | -0.989 (inactive) | 0.324 | 0.0666 | 1.88 (inactive)
O=c1cccc(CCc2ccccc2)o1 | -0.0082 | -0.519 | 0.926 | -0.441 | -0.709 | -0.903 | -0.352 (inactive) | -0.976 | 0.226 | -0.574 (inactive)
COC(=O)c1c(CC[C@@H](CO)NC(=O)N[C@@H](Cc2ccccc2)Cn2cc(C3(O)CCCCC3)nn2)oc(C(C)=O)c1C(=O)OC | 0.548 | 2.01 | -0.889 | 0.513 | -1.69 | 0.384 | 0.349 (inactive) | -0.614 | -0.403 | 0.215 (inactive)
CC1=C2[C@@H](CCc3ccccc3)OB(O)C[C@@H]2n2c(=O)n(-c3ccccc3)c(=O)n2C1 | 0.328 | -0.448 | -0.335 | 0.271 | -1.14 | -2.01 | 0.553 (inactive) | 0.146 | -0.126 | -0.699 (inactive)
O=C1O[C@H](c2ccccc2)[C@H](c2ccccc2)N2[C@H]1[C@@H](C(=O)O)[C@]1(C(=O)Nc3ccc(C#CC4=CCCCC4)cc31)[C@H]2c1ccc(OCCO)cc1 | 0.199 | -0.774 | 0.122 | -2.72 | -4.06 | -4.3 | -3.28 (inactive) | -0.949 | -1.53 | 0.729 (inactive)
C=CCNC(=O)[C@H]1[C@@H]2C(=O)O[C@@H](c3ccccc3)[C@@H](c3ccccc3)N2[C@@H](c2ccc(O)cc2)[C@]12C(=O)N(C(=O)OCCOC)c1ccc(C#CCCO)cc12 | 1.07 | 0.482 | 0.802 | -0.0589 | 0.233 | 0.0998 | 0.541 (inactive) | -1.07 | 0.45 | -0.319 (inactive)
